Here are results for 40 compounds from PubChem BioAssay (Tox21).

SMILES strings stand for the structures. Results filed as inconclusive are left out. A number with no mark means an inactive call. The source made the active and inactive calls. Calls follow the shape of the dose curve; as a rule, active = well fitted inhibition curve with a large enough effect in the repeat runs; inconclusive = weak or mixed curves; inactive = no such curve, though single readings can be large or run the other way.
% is scaled to controls: 0 for no effect and ±100 for the full control effect; potency is read from the fitted curve at half-maximal effect.

The nature of the assay: qHTS assay to identify small molecule antagonists of the thyroid receptor (TR) signaling pathway (AID 743065). Also: nearly all actives have a fitted effect of over 55% in size. To be noted: GH3.TRE-Luc, T3-stimulated luciferase inhibition, 23.5 h; series mostly up to 70.3 µM; activity, negative = inhibition: at the top concentration. The source says: U.S. Tox21 Program National Center for Advancing Translational Sciences [NCATS] NIH Chemical Genomics Center [NCGC] U.S. Environmental Protection Agency [EPA] National Institutes of Environmental Health Sciences [NIEHS] National Toxicology Program [NTP] U.S. Food and Drug Administration [FDA] Tox21 Assay Overview: Thyroid receptor (TR), a nuclear hormone receptor, plays an important role in development, proliferation, differentiation, metabolism, brain function, and cardiovascular system. […] To profile the Tox21 10K compound library in TR signaling, a cell-based GH3-TRE-Luc assay (GH3.TRE-Luc cell line, developed by the laboratory of Dr. Albertinka J. Murk, Wageningen University) was used to measure the inhibition of TR. GH3 (rat pituitary tumor) cells stably expressing a TR activity sensor consisting of two TR response elements and a luciferase reporter gene.
Tox21 Assay Protocol Summary: GH3.TRE-Luc cells were dispensed at 1500 cells/4 uL/well into 1536-well white solid bottom plates using a Multidrop Combi dispenser (Thermo Fisher Scientific Inc., Waltham, MA). After the assay plates were incubated at 37 C for 4 hours, 23 nL of library compound or DMSO controls was transferred to the assay plates by a pintool station (Kalypsys, San Diego, CA), followed by addition of 1 ul of T3 (1 nM, final concentration in the wells) to stimulate TR transactivation. The assay plates were incubated at 37 C for 23.5 h, and then 1 uL of CellTiter-Fluor reagent (Promega, Madision, WI) of measuring cytotoxicity was added to each well using a Bioraptr Flying Reagent Dispenser (FRD) workstation (Beckman Coulter, Indianapolis, IN, USA). The plates were incubated at 37 C and 5% CO2 for additional 30 min, and fluorescence intensity was measured by a ViewLux plate reader (PerkinElmer, Shelton, CT). For measuring luciferase reporter gene activity, 4 uL of ONE-Glo Luciferase Assay reagent (Promega) was added to each well using a Bioraptr FRD (Beckman Coulter), followed by 30 min incubation at room temperature. The luminescence intensity of plates was recorded by a ViewLux plate reader (PerkinElmer, Shelton, CT).
For the compound `Cc1nc(-c2ccc(OCC(C)C)c(C#N)c2)sc1C(=O)O`, the Potency was 13.3 µM (active).
For the compound `C=CC(=O)N1CCOCC1`, the “activity, negative = inhibition” value was 9.31%.
The same measure, in the same setting: the figure for `CCCC=O` is 11.6%.
Consider `Cc1c(C)n(CCN(C)C)c2ccc(C(=O)OCCN(C)C)cc12`, for which the Potency was 21.1 µM (active).
Consider `CC(=O)NC(Cc1ccccc1)C(=O)O` (stereo not given), for which the “activity, negative = inhibition” value is 1.33%.
On the same count and under the same terms, the value for `COc1cccc(OC)c1` was 7.14%.
Take `COC(=O)[C@H]1[C@H]2C[C@@H]3c4[nH]c5cc(OC)ccc5c4CCN3C[C@H]2C[C@@H](OC(=O)COc2ccc(OC)cc2)[C@@H]1OC`: the Potency is 23.7 µM (active).
`CC(C)(O)c1ccccc1`: the “activity, negative = inhibition” value was 14.8%.
Consider `[O-][N+](=Nc1ccccc1)c1ccccc1`, for which the “activity, negative = inhibition” value is -19.3%.
On the same count and under the same terms, the figure for `O=C(O)c1ccccc1S` is 6.01%; for `CCCCCCOC(=O)c1ccccc1O` it is 0.147%; for `NC(=O)c1ncn([C@@H]2O[C@H](CO)[C@@H](O)[C@H]2O)c1O` it is 8.03%.
The same measure, in the same setting: the value for `NC(=S)Nc1cccc2ccccc12` was -4.6% [at 8.44 µM]; that for `C=C(C)C(=O)OCCCCCCCCCCCCCCCCCC` was -3.42% [at 32.5 µM]; that for `FC(F)(F)C(F)(F)C(F)(F)C(F)(F)C(F)(F)C(F)(F)C(F)(F)C(F)(F)C(F)(F)C(F)(F)F` was 5.14% [at 8.44 µM].
Turning to `C1C2OC2C2C1C1CC2C2OC12` (stereo not given), the “activity, negative = inhibition” value was 18.9% [at 95 µM].
Still for that read-out and setting: the figure for `CCOC(=O)Cn1c(=O)sc2cccc(Cl)c21` is 0.227%; for `CCCCCCC(=O)OCC` it is 15.9%.
Same read-out and setting: the value for `O=C(O)C(O)[C@H](O)[C@@H](O)[C@H](O)[C@H](O)CO` (stereo not given in full) was -4.64% [at 95 µM].
Same read-out and setting: the figure for `CCCCCCCCN(C)CCCCCCCC` is 22.9% [at 95 µM].
Consider `CCCCOCC(C)OCC(C)O` (stereo not given), for which the “activity, negative = inhibition” value is 10.7% [at 95 µM].
As for `Cc1ccc(Nc2ccc(O)c3c2C(=O)c2ccccc2C3=O)cc1`, the “activity, negative = inhibition” value is -11.5%.
The same measure, in the same setting: the value for `CC(C)COC(=O)c1ccccc1O` was 4.25%; that for `Cc1cc(C)c(NC(=O)CN(CC(=O)O)CC(=O)O)c(C)c1Br` was 6.11%; that for `NS(=O)(=O)c1cc2c(cc1C(F)(F)F)NC(Cc1ccccc1)NS2(=O)=O` (stereo not given) was 2.49% [at 32.5 µM].
Same read-out and setting: the value for `COc1ccc(NC(C)=O)cc1` was 9.48% [at 95 µM]; that for `C[N+](C)(C)CC[N+]1(C)Cc2c(Cl)c(Cl)c(Cl)c(Cl)c2C1` was 2.6%.
Still for that read-out and setting: the value for `O=[N+]([O-])c1ccc(CCO)cc1` was 13.5%; that for `COc1nc(C)nc(N)n1` was 8.14%; that for `C[C@H]1O[C@@H](n2cc(F)c(=O)[nH]c2=O)[C@H](O)[C@@H]1O` was -1.77%.
As to `C1=C\CC/C=C\CC/C=C\CC/1`, the “activity, negative = inhibition” value was 7.2%.
Same read-out and setting: the value for `CCCCC1CCCCC(=O)O1` (stereo not given) was 3.37%; that for `OCCN1C[C@H](O)[C@@H](O)[C@H](O)[C@H]1CO` was 3.96%; that for `C=C[Si](OC)(OC)OC` was 6.18%.
Consider `C=C(C)C(=O)NCCC[N+](C)(C)C`, for which the “activity, negative = inhibition” value is -1.71%.
On the same count and under the same terms, the figure for `COC[C@H](c1ccc(C(F)(F)F)cc1)N1CCN(C2(C)CCN(C(=O)c3c(C)ncnc3C)CC2)C[C@H]1C` is -9.49%; for `CC(C)N1C(=O)c2ccccc2C1=O` it is 8.95%; for `CC(C)CCCCCCN` it is -0.0428%.
On the same count and under the same terms, the figure for `COc1cccc(Br)c1` is 3.73%; for `NC(=O)c1ncn([C@@H]2O[C@H](CO)[C@@H](O)[C@H]2O)c1N` it is -0.0456%.
